From PubChem BioAssay
Shiga toxin inh = blocks Shiga toxin action in Vero cells. Vero cells, Shiga toxin protein synthesis inhibition reporter. inhibition, % at 38.7 µM. actives 9.2% (n = 290,000); in the data active = inhibition mostly above about 28%, no sharp cut-off; inactive = mostly below about 43%; note: 0% is about no effect
Pf growth 48h = P. falciparum growth inhibition at 48 hours (one generation); AID 504832; actives 5.9% (n = 310,000); Potency, µM (doses to about 28.7 µM), for the others: top-dose activity change, negative = inhibition, hits mostly inhibitors; P. falciparum luciferase growth in erythrocytes, 48 h; note: potency is the fitted concentration of half-maximal effect; % is set by controls: 0 for no effect and ±100 for the full control effect
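Growth was read as firefly luciferase luminescence after a 48 h, 37 C, 5% CO2 exposure of compounds to reporter-bearing P. falciparum cultures (0.1% parasitemia, 2% hematocrit final) in Albumax-supplemented RPMI 1640.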
NS1 inh = influenza NS1 inhibition | Potency, µM (series often up to 46.1 µM), inactives show at the top dose activity, positive = more growth | actives 0.4% (n = 270,000) | AID 2326; calls by dose curve; note: potency is the fitted concentration of half-maximal effect; actives are rising curves; nearly all actives have a fitted effect of over 50% in size
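Read-out: OD600 growth recovery of NS1-expressing budding yeast. Cells grown overnight at 30C in -URA glucose medium, washed, resuspended and diluted 1:100 in 2% galactose assay medium, pH 6.0. Same strain lacking NS1 served as positive control.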
Sm TGR inh = inhibitors of Schistosoma mansoni thioredoxin glutathione reductase; Q962Y6; purified TGR, DTNB reduction, TNB absorbance 405 nm; Potency, µM (titrated, usually from 114 µM), for inactives: at the top dose activity change, negative = inhibition, hits mostly inhibitors; actives 3% (n = 360,000); AID 485364; note: potency is the fitted concentration of half-maximal effect; % is set by controls: 0 for no effect and ±100 for the full control effect; nearly all actives have a fitted effect of over 60% in size
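First, TGR (20 nM dispensed) and NADPH were mixed with compound. Second, a 15 min room-temperature incubation followed. Third, further NADPH and then DTNB were added to start the reaction. Finally, TNB absorbance was monitored kinetically.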
Pf growth 96h = inhibits malaria parasite growth, 96 h. P. falciparum luciferase reporter growth, 96 h. Potency, µM (series often up to 28.7 µM), without a hit: at the top dose activity change, negative = inhibition, hits mostly inhibitors. actives 6.9% (n = 320,000). AID 504834; note: potency is the fitted concentration of half-maximal effect; % is set by controls: 0 for no effect and ±100 for the full control effect
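Two-generation exposure (96 h) targets delayed-death phenotype. Reporter parasites carrying integrated firefly luciferase, in red cells at 2% hematocrit and 0.05% parasitemia final, kept at 37 C, 5% CO2; luminescence loss indicates inhibition.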
CHX counter = counter-screen hit for Shiga toxin inhibitors, cycloheximide. max response, %. cell reporter, cycloheximide protein synthesis inhibition counterscreen. actives 12% (n = 300,000). AID 2314; in the data active = max response mostly above about 13%, no sharp cut-off; inactive = mostly below about 14%; note: read at 38.3 µM for the half of the compounds with a filed dose; 0% is about no effect
Starred values were filed as active, the others as inactive; ? = inconclusive; . = no result given; [ ] = another dose, or the depositor's remark. An excerpt weighted towards active compounds, which were near 21% of everything screened. Unless noted, calls come from the whole dose curve; as a rule, active = well fitted curve in the direction sought with a large enough effect; inconclusive = small, poorly fitted or top-dose-only effect, or another doubt; inactive = no such curve, though single readings can be large; an effect the other way counts as inactive or inconclusive.

SMILES	Shiga toxin inh	Pf growth 48h	NS1 inh	Sm TGR inh	Pf growth 96h	CHX counter
CCc1cccc(NC(=O)C(CC(C)C)NS(=O)(=O)c2ccc3c(c2)oc(=O)n3C)c1 (stereo unspecified)	.	.	.	1%	.	.
O=C1OC(c2ccccc2)=C/C1=C/N1CCOCC1	63*	159%	3%	40µM*	?	17*
NC(=O)n1c(O)c(C(=O)c2cccs2)c2cc(Cl)ccc21	-5	-7%	.	.	-11%	-5
CCN1CCN(c2ccc(S(=O)(=O)N3CCCCC3)cc2NC(=O)c2ccc([N+](=O)[O-])s2)CC1	.	4.7µM*	.	-7%	1.7µM*	.
C=CCn1c(CCC(O)COCCC)n[nH]c1=S (stereo unspecified)	-5	4%	1%	0%	-24%	-1
COc1ccc2[nH]cc(C(=O)CNc3nc(C)cs3)c2c1	141*	1.7µM*	-14%	4%	36%	36*
O=C(NCc1ccccc1Cl)c1ccc(CSCc2ccccc2Cl)o1	.	.	.	-23%	.	.
CSc1nnc2c(n1)OC1(Nc3ccccc3-2)C(=O)Nc2ccccc21 (stereo unspecified)	3	14%	.	8%	11%	-3
CCn1cc(C(=O)N[C@@H](C)C(=O)NCCCO)c(=O)c2cc3c(cc21)OCO3	3	29%	4%	-1%	6%	3
O=C(NNC(=O)c1cccc(S(=O)(=O)N2CCc3ccccc32)c1)c1ccccc1	-18	2%	.	-18%	-3%	-1
CN(C)c1ccc(C(=O)OCc2ccccc2)cc1	51	.	-3%	7%	58%	35*
NS(=O)(=O)c1ccc(CCNCc2cc(Br)ccc2OCc2ccccc2)cc1	-16	13µM*	-2%	-19%	-18%	-2
COc1ccc(S(=O)(=O)Nc2ccc(F)cc2)cc1N(C)S(=O)(=O)c1ccc(Cl)cc1	10	5.2µM*	5%	11%	-20%	5
O=C(CN(CC1CCCO1)C(=O)CNS(=O)(=O)c1ccc(F)cc1)NCc1ccc(F)cc1 (stereo unspecified)	-5	15%	4%	10%	-22%	-4
Cc1cc(NC(=O)c2ccccc2F)ccc1-c1nc2ccccc2s1	.	.	.	8%	.	.
Fc1cccc(Cc2noc(CN3CCSCC3)n2)c1	1	2%	0%	-23%	?	9
Cc1ccc(-c2nc(C)c(CCNC(=O)C(=O)Nc3cc(C)ccc3C)s2)cc1	.	.	.	-1%	.	.
COc1ccc(C(=O)N/N=C2\CCc3ccccc32)cc1OC	34	-10%	3%	-3%	-13%	30*
N#Cc1ccc(NC(=O)Cn2cnc([N+](=O)[O-])c2)cc1	-8	5%	8%	-33%	12µM*	-3
Cc1nc(NCc2ccco2)c2c3c(sc2n1)CCC3	-7	-13%	-66%	?	-4%	-2
Cc1ccnc(NC(=O)CCC(=O)N(CC(=O)NCc2ccccc2)Cc2cccs2)c1	16	-20%	.	-2%	-11%	6
CCOc1ccc(OCCOCCN2CCc3ccccc3C2)cc1	16	31%	-4%	-29%	63%	-1
CCOc1ccc(OCCOC(=O)CNC(=O)c2ccc(Cl)cc2Cl)cc1	.	31%	.	-2%	39%	.
CC(=O)NCc1ccc(C(=O)CCl)s1	22	4.1µM*	0%	14µM*	?	5
O=C(CC1C(=O)NCCN1Cc1ccc(F)c(F)c1)NCCCn1ccnc1 (stereo unspecified)	13	33%	-2%	-3%	15%	5
SMILES	Shiga toxin inh	Pf growth 48h	NS1 inh	Sm TGR inh	Pf growth 96h	CHX counter
COc1ccc(CN2CCn3nc(C(=O)NC4CC4)cc3C2=O)cc1	2	?	-1%	10%	?	5
O=[N+]([O-])c1ccc(/C=[N+](\[O-])[C@@H]2CCCC[C@@H]2/[N+]([O-])=C/c2ccc([N+](=O)[O-])o2)o1	17	-3%[0.00184 µM]	-87%	3.5µM*	?	7
Cc1c(C(=O)NCc2ccccn2)sc2nc(-c3ccccc3)cn12	20*	-5%	-95%	9%	?	29*
CN(Cc1ccccc1)C(=O)COC(=O)c1ccc(Cl)cc1N	47	12%	.	0%	17%	29*
CC(/C=N/NC(=O)c1cnccn1)=C\c1ccco1	39	88%	-2%	28µM*	45%	32*
O=C(Cc1ccc(F)cc1)N1CCC(CC2CC(c3ccc(Cl)cc3)=NO2)(C(=O)NCC2CCCCC2)CC1 (stereo unspecified)	-2	?	23%	8%	4.7µM*	-2
O=C(CSc1nc2ccc(Nc3nc(N4CCCC4)nc(N4CCCC4)n3)cc2s1)NCc1ccco1	-18	12µM*	3%	-16%	?	0
O=C1c2cccc(OCC(=O)N3CCCc4ccccc43)c2CCN1Cc1ccccc1	20	?	-4%	-25%	?	14*
CCOC(=O)c1c(C)[nH]c(C(=O)OCC(=O)N(C)c2c(N)n(Cc3ccccc3)c(=O)[nH]c2=O)c1C	.	?	.	0%	?	.
Cc1ccccc1C(=O)O/N=C(\N)c1ccccc1	28	6%[0.00184 µM]	-54%	1%	4%	21*
COc1ccc(-c2noc(CCC(=O)NC3CCCCC3)n2)cc1	-7	25%	-10%	-10%	12µM*	10
Cc1cccc(OCC2=NS(=O)(=O)c3ccccc3N2)c1	106*	44%	4%	9%	4%	38*
CCn1c(C)nc2cc(C(=O)NNC(=S)Nc3ccc(F)cc3)ccc21	58*	129%	-5%	18%	89%	31*
CCOc1ccc(S(=O)(=O)NN)cc1	-23	3%	-1%	7%	.	-3
CN(C)CCN1C(=O)c2ccccc2N(C)c2ccccc21	.	-18%	.	.	3µM*	.
CCc1nnc(SCc2nc(-c3ccc(OC)cc3)oc2C)c2cc3sccc3n12	.	.	.	0%	.	.
Cc1oc(-c2ccc(Cl)cc2)nc1CS(=O)CC(=O)NCCc1ccccc1 (stereo unspecified)	.	.	.	22µM*	.	.
COc1cc(NS(=O)(=O)c2ccc(N/C=C\C(=O)c3ccc(OC)c(OC)c3)cc2)nc(OC)n1	4	-15%	17%	-24%	?	-1
COCCN1CCN(Cc2cn(C)nc2-c2cccc(Cl)c2)CC1	-2	4%	0%	-4%	?	-3
[O-]/C(=C(\C(=S)NCc1ccco1)[n+]1ccccc1)c1ccccc1Br	-23	-6%	20%	25µM*	?	-2
CC(C)OC(=O)N(C)c1ccc(C(O)(C(F)(F)F)C(F)(F)F)cc1	37	.	-1%	-3%	40%	20*
COC(=O)C1C(=O)C2=C(CC1C)NC(C)=C(C(=O)OC1CCCC1)C2c1ccc(N(C)C)cc1 (stereo unspecified)	-21	5.2µM*	-45%	3%	-7%	6
c1cc(OCCCN2CCCCC2)ccc1CN1CCCCC1	-1	.	6%	0%	-15%	-3
